Screen size: about 5,500 compounds; about 2,000 (36%) were called active. About 18% were inconclusive and are not listed. No stated cut-off is given here; in the data, active means normalized growth mostly below about 0.91 (no sharp cut-off); inconclusive means no clear call, values can overlap the other calls; inactive means mostly above about 0.92. The list shows a part of the results.
Experiment: chemical genetic growth profiling, strain panel (AID 1159580);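 further: tested at 20 µM; growth read once vehicle control cultures reached saturation at 30 °C; 1 = growth at the plate median or of vehicle wells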
Settings: growth OD
[1] = S. cerevisiae deletion strains, locus YHR030C, strain SLT2, stronger effect = lower value
[2] = S. cerevisiae deletion strains, locus YHR079C, strain IRE1, stronger effect = lower value
[3] = S. cerevisiae deletion strains, locus YJL095W, strain BCK1, stronger effect = lower value
[4] = S. cerevisiae deletion strains, locus YJR066W, strain TOR1, stronger effect = lower value
[5] = S. cerevisiae deletion strains, locus YLR113W, strain HOG1, stronger effect = lower value
[6] = S. cerevisiae deletion strains, locus YNL183C, strain NPR1, stronger effect = lower value
[7] = S. cerevisiae deletion strains, locus YOR231W, strain MKK1, stronger effect = lower value
[8] = S. cerevisiae deletion strains, locus YPL256C, strain CLN2, stronger effect = lower value
[9] = S. cerevisiae deletion strains, locus YJL187C, strain SWE1, stronger effect = lower value
[10] = S. cerevisiae deletion strains, locus YJR075W, strain HOC1, stronger effect = lower value
[11] = S. cerevisiae deletion strains, locus YMR263W, strain SAP30, stronger effect = lower value
[12] = S. cerevisiae deletion strains, locus YNL153C, strain GIM3, stronger effect = lower value
[13] = S. cerevisiae deletion strains, locus YNL322C, strain KRE1, stronger effect = lower value
[14] = S. cerevisiae deletion strains, locus YPL055C, strain LGE1, stronger effect = lower value
[15] = S. cerevisiae deletion strains, locus YPL241C, strain CIN2, stronger effect = lower value
[16] = S. cerevisiae deletion strains, locus YAL040C, strain CLN3, stronger effect = lower value
[17] = S. cerevisiae deletion strains, locus YCL061C, strain MRC1 (second series), stronger effect = lower value
[18] = S. cerevisiae deletion strains, locus YDR363W, strain ESC2, stronger effect = lower value
[19] = S. cerevisiae deletion strains, locus YER002W, strain NOP16, stronger effect = lower value
[20] = S. cerevisiae deletion strains, locus YNL175C, strain NOP13, stronger effect = lower value
[21] = S. cerevisiae deletion strains, locus YNL197C, strain WHI3, stronger effect = lower value
[22] = S. cerevisiae deletion strains, locus YNL224C, strain SQS1, stronger effect = lower value
[23] = S. cerevisiae deletion strains, locus YOR083W, strain WHI5 (second series), stronger effect = lower value

Measured: normalized growth

CC(Oc1ccc(Cl)cc1Cl)C(=O)O (stereo unspecified)
inactive: [1] 0.968 | [2] 0.964 | [3] 0.961 | [4] 0.898 | [5] 0.968 | [6] 0.896 | [7] 0.965 | [8] 0.955

O=C(Oc1ccc(Cl)cc1Cl)c1c(Cl)cccc1Cl
inactive: S. cerevisiae deletion strains, locus YAL013W, strain DEP1, stronger effect = lower value 0.946 | S. cerevisiae deletion strains, locus YBR229C, strain ROT2, stronger effect = lower value 0.981 | S. cerevisiae deletion strains, locus YDL101C, strain DUN1, stronger effect = lower value 0.979 | S. cerevisiae deletion strains, locus YDR150W, strain NUM1, stronger effect = lower value 0.882 | S. cerevisiae deletion strains, locus YEL061C, strain CIN8, stronger effect = lower value 0.997 | S. cerevisiae deletion strains, locus YGR078C, strain PAC10, stronger effect = lower value 0.965 | S. cerevisiae deletion strains, locus YHR087W, strain rtc3, stronger effect = lower value 0.982 | [9] 0.967 | S. cerevisiae deletion strains, locus YJR043C, strain POL32, stronger effect = lower value 0.955 | [10] 0.945 | S. cerevisiae deletion strains, locus YKL190W, strain CNB1, stronger effect = lower value 0.969 | S. cerevisiae deletion strains, locus YLR039C, strain RIC1, stronger effect = lower value 1.2 | S. cerevisiae deletion strains, locus YLR058C, strain SHM2 (second series), stronger effect = lower value 0.989 | S. cerevisiae deletion strains, locus YLR085C, strain ARP6, stronger effect = lower value 0.812 | S. cerevisiae deletion strains, locus YML094W, strain GIM5, stronger effect = lower value 0.968 | S. cerevisiae deletion strains, locus YMR219W, strain ESC1, stronger effect = lower value 0.985 | [11] 0.961 | [12] 0.985 | S. cerevisiae deletion strains, locus YNL298W, strain CLA4 (second series), stronger effect = lower value 0.957 | [13] 0.986 | S. cerevisiae deletion strains, locus YNR030W, strain Alg12, stronger effect = lower value 0.939 | [14] 0.876 | [15] 0.954 | S. cerevisiae deletion strains, locus YPR135W, strain CTF4, stronger effect = lower value 0.907 | S. cerevisiae strains, strain wild type, stronger effect = lower value 0.984
active: [1] 0.681 | S. cerevisiae deletion strains, locus YLR262C, strain YPT6, stronger effect = lower value 1.2 [resistant]

C[C@H]1C[C@@H](O)[C@]2(O)[C@@]13CC(=O)OC[C@@]2(C)[C@](C)(O)C(=O)C3
inactive: S. cerevisiae deletion strains, locus YAL021C, strain ccr4, stronger effect = lower value 1.02 | S. cerevisiae deletion strains, locus YAL026C, strain drs2, stronger effect = lower value 1.04 | S. cerevisiae deletion strains, locus YAL030W, strain snc1, stronger effect = lower value 1.02 | S. cerevisiae deletion strains, locus YBL061C, strain skt5, stronger effect = lower value 1.02 | S. cerevisiae deletion strains, locus YBR009C, strain hhf1, stronger effect = lower value 1.02 | S. cerevisiae deletion strains, locus YBR023C, strain chs3, stronger effect = lower value 1.03 | S. cerevisiae deletion strains, locus YBR171W, strain sec66, stronger effect = lower value 1.03 | S. cerevisiae deletion strains, locus YBR231C, strain swc5, stronger effect = lower value 1.03 | S. cerevisiae deletion strains, locus YBR279W, strain paf1, stronger effect = lower value 1.03 | S. cerevisiae deletion strains, locus YCL011C, strain gbp2, stronger effect = lower value 1.02 | S. cerevisiae deletion strains, locus YCL016C, strain dcc1, stronger effect = lower value 1.02 | S. cerevisiae deletion strains, locus YCL061C, strain MRC1, stronger effect = lower value 1.02 | S. cerevisiae deletion strains, locus YCL069W, strain vba3, stronger effect = lower value 1.02 | S. cerevisiae deletion strains, locus YCR088W, strain abp1, stronger effect = lower value 1.02 | S. cerevisiae deletion strains, locus YDL005C, strain med2, stronger effect = lower value 1.03 | S. cerevisiae deletion strains, locus YDL040C, strain nat1, stronger effect = lower value 1.02 | S. cerevisiae deletion strains, locus YDR001C, strain nth1, stronger effect = lower value 1.02 | S. cerevisiae deletion strains, locus YDR069C, strain doa4, stronger effect = lower value 1.04 | S. cerevisiae deletion strains, locus YDR137W, strain rgp1, stronger effect = lower value 1.03 | S. cerevisiae deletion strains, locus YDR159W, strain sac3, stronger effect = lower value 1.05 | S. cerevisiae deletion strains, locus YDR195W, strain ref2 1.02 | S. cerevisiae deletion strains, locus YDR297W, strain sur2, stronger effect = lower value 1.03 | S. cerevisiae deletion strains, locus YDR334W, strain swr1, stronger effect = lower value 1.03 | S. cerevisiae deletion strains, locus YDR335W, strain msn5, stronger effect = lower value 1.03 | S. cerevisiae deletion strains, locus YDR392W, strain spt3, stronger effect = lower value 0.974 | S. cerevisiae deletion strains, locus YEL003W, strain gim4, stronger effect = lower value 1.04 | S. cerevisiae deletion strains, locus YEL037C, strain rad23, stronger effect = lower value 1.03 | S. cerevisiae deletion strains, locus YEL061C, strain CIN8 (second series), stronger effect = lower value 1.03 | S. cerevisiae deletion strains, locus YER015W, strain faa2, stronger effect = lower value 1.02 | S. cerevisiae deletion strains, locus YER016W, strain bim1, stronger effect = lower value 1.02 | S. cerevisiae deletion strains, locus YER111C, strain swi4, stronger effect = lower value 1.04 | S. cerevisiae deletion strains, locus YER155C, strain BEM2 (second series), stronger effect = lower value 1.05 | S. cerevisiae deletion strains, locus YFR010W, strain ubp6, stronger effect = lower value 1.03 | S. cerevisiae deletion strains, locus YGL167C, strain pmr1, stronger effect = lower value 1.02 | S. cerevisiae deletion strains, locus YGL173C, strain kem1, stronger effect = lower value 1.02 | S. cerevisiae deletion strains, locus YGL227W, strain vid30, stronger effect = lower value 1.03 | S. cerevisiae deletion strains, locus YGL240W, strain doc1, stronger effect = lower value 1.02 | S. cerevisiae deletion strains, locus YGL253W, strain hxk2, stronger effect = lower value 1.03 | S. cerevisiae deletion strains, locus YHR013C, strain ard1, stronger effect = lower value 1.04 | S. cerevisiae deletion strains, locus YHR027C, strain rpn1, stronger effect = lower value 1.02 | [1] 1.08 | [2] 1.05 | S. cerevisiae deletion strains, locus YHR142W, strain chs7, stronger effect = lower value 1.04 | S. cerevisiae deletion strains, locus YJL092W, strain hpr5, stronger effect = lower value 1.03 | S. cerevisiae deletion strains, locus YJL095W, strain BCK1 (second series), stronger effect = lower value 1.03 | [3] 1.05 | S. cerevisiae deletion strains, locus YJL115W, strain asf1, stronger effect = lower value 1.05 | S. cerevisiae deletion strains, locus YJL129C, strain trk1, stronger effect = lower value 1.06 | S. cerevisiae deletion strains, locus YJL154C, strain vps35, stronger effect = lower value 1.01 | S. cerevisiae deletion strains, locus YJL164C, strain tpk1, stronger effect = lower value 1.02 | S. cerevisiae deletion strains, locus YJL166W, strain qcr8, stronger effect = lower value 1.02 | [9] 1.02 | [4] 0.995 | S. cerevisiae deletion strains, locus YKL160W, strain elf1, stronger effect = lower value 1.02 | S. cerevisiae deletion strains, locus YKR026C, strain gcn3, stronger effect = lower value 1 | S. cerevisiae deletion strains, locus YKR091W, strain srl3, stronger effect = lower value 1.02 | S. cerevisiae deletion strains, locus YLL001W, strain dnm1, stronger effect = lower value 1.02 | S. cerevisiae deletion strains, locus YLL026W, stronger effect = lower value 1.03 | S. cerevisiae deletion strains, locus YLL041C, strain sdh2, stronger effect = lower value 1.02 | S. cerevisiae deletion strains, locus YLR027C, strain aat2, stronger effect = lower value 1.02 | [5] 1.07 | S. cerevisiae deletion strains, locus YLR221C, strain rsa3, stronger effect = lower value 1.03 | S. cerevisiae deletion strains, locus YLR258W, strain gsy2, stronger effect = lower value 1.02 | S. cerevisiae deletion strains, locus YLR262C, strain YPT6 (second series), stronger effect = lower value 1.03 | S. cerevisiae deletion strains, locus YLR320W, strain mms22, stronger effect = lower value 1.03 | S. cerevisiae deletion strains, locus YLR342W, strain FKS1, stronger effect = lower value 1.03 | S. cerevisiae deletion strains, locus YLR357W, strain rsc2, stronger effect = lower value 1.07 | S. cerevisiae deletion strains, locus YLR370C, strain arc18, stronger effect = lower value 1.02 | S. cerevisiae deletion strains, locus YLR384C, strain iki3, stronger effect = lower value 1.02 | S. cerevisiae deletion strains, locus YML120C, strain ndi1, stronger effect = lower value 1.01 | S. cerevisiae deletion strains, locus YMR058W, strain fet3, stronger effect = lower value 1.03 | S. cerevisiae deletion strains, locus YMR125W, strain sto1, stronger effect = lower value 1.05 | S. cerevisiae deletion strains, locus YMR129W, stronger effect = lower value 1.02 | S. cerevisiae deletion strains, locus YMR205C, strain PFK2, stronger effect = lower value 1.04 | S. cerevisiae deletion strains, locus YMR231W, strain pep5, stronger effect = lower value 1.03 | S. cerevisiae deletion strains, locus YNL071W, strain lat1, stronger effect = lower value 1.03 | [6] 0.984 | S. cerevisiae deletion strains, locus YNL209W, strain ssb2, stronger effect = lower value 1.02 | S. cerevisiae deletion strains, locus YNL248C, strain rpa49, stronger effect = lower value 1.03 | S. cerevisiae deletion strains, locus YNL322C, strain KRE1 (second series), stronger effect = lower value 1.02 | S. cerevisiae deletion strains, locus YNR049C, strain mso1, stronger effect = lower value 1.03 | S. cerevisiae deletion strains, locus YOR001W, strain rrp6, stronger effect = lower value 1.03 | S. cerevisiae deletion strains, locus YOR070C, strain gyp1, stronger effect = lower value 1.02 | S. cerevisiae deletion strains, locus YOR080W, strain dia2, stronger effect = lower value 1.03 | S. cerevisiae deletion strains, locus YOR083W, strain WHI5, stronger effect = lower value 1.01 | S. cerevisiae deletion strains, locus YOR106W, strain vam3, stronger effect = lower value 1.02 | [7] 1.06 | S. cerevisiae deletion strains, locus YOR265W, strain rbl2, stronger effect = lower value 1.02 | S. cerevisiae deletion strains, locus YOR270C, strain vph1, stronger effect = lower value 1.09 | S. cerevisiae deletion strains, locus YOR290C, strain snf2, stronger effect = lower value 0.993 | S. cerevisiae deletion strains, locus YPL051W, strain arl3, stronger effect = lower value 1.02 | S. cerevisiae deletion strains, locus YPL078C, strain atp4, stronger effect = lower value 1.03 | S. cerevisiae deletion strains, locus YPL106C, strain sse1, stronger effect = lower value 1.02 | S. cerevisiae deletion strains, locus YPL240C, strain hsp82, stronger effect = lower value 1.03 | [8] 1.05

COc1ccc(NC(=O)c2ccc(-c3ccc(-c4noc(C)n4)cc3C)cc2)cc1N1CCN(C)CC1
inactive: [16] 1.05 | [17] 0.982 | [18] 0.959 | [19] 1.01 | [10] 0.974 | S. cerevisiae deletion strains, locus YMR307W, strain GAS1, stronger effect = lower value 0.933 | [12] 0.946 | [20] 1.02 | [21] 1.04 | [22] 1.01 | [13] 0.965 | [23] 0.939 | [15] 0.994

Cc1nc(-c2ccc(-c3ccc(C(=O)N4CCc5cc6c(cc54)C4(CCN(C)CC4)CO6)cc3)c(C)c2)no1
active: [17] 0.902 | [10] 0.898 | [13] 0.64 | [23] 0.677 | [15] 0.907
inactive: [16] 0.967 | [18] 0.991 | [19] 0.991 | [11] 1 | [20] 0.964 | [21] 0.989 | [22] 0.961 | [14] 1.04

From PubChem BioAssay AID1159580 (chemical genetic matrix, 2015)
